This is an account of results in PubChem BioAssay (NCATS).

The structures appear in SMILES notation. Results filed as inconclusive are left out. Calls of active or inactive are those of the source. The call rests on the fitted dose curve; in most records, active means well fitted curve in the direction sought with a large enough effect; inconclusive means small, poorly fitted or top-dose-only effect, or another doubt; inactive means no such curve, though single readings can be large; an effect the other way counts as inactive or inconclusive.

The nature of experiment [1]: P-glycoprotein substrates identified in KB-3-1 adenocarcinoma cell line, qHTS therapeutic library screen (AID 1346986). Further: nearly all actives have a fitted effect of over 60% in size.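 Further: potency is for cytotoxicity meaning loss of cell viability.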 Put shortly: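 KB-3-1 parental cells and P-gp-overexpressing KB-8-5-11 (colchicine omitted during assay) plated at 500 cells/well, dosed in dose-response, incubated 72 h at 37 degree C. CellTiter-Glo luminescence read; KB-8-5-11 also tested with tariquidar.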
In general terms: qHTS replaces the single test concentration by a dilution series.

A short description of experiment [2]: P-glycoprotein substrates identified in KB-8-5-11 adenocarcinoma cell line, qHTS therapeutic library screen (AID 1346987). Further: nearly all actives have a fitted effect of over 65% in size. Put shortly: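 P-gp-mediated resistance screen: KB-8-5-11 cells treated 72 h with compounds in dose-response. CellTiter-Glo viability.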
Potency means the concentration at half of the fitted maximal effect.

As for `CCN1CCN(Cc2ccc(NC(=O)c3ccc(C)c(NC(=O)c4cncc(-c5cccs5)c4)c3)cc2C(F)(F)F)CC1`, the Potency was 2.06 µM (active) in experiment [1] and 7.31 µM (active) in experiment [2].

`CCOC(=O)c1cc(C#N)c(N2CCC(C(=O)NS(=O)(=O)Cc3ccccc3)CC2)nc1C`: the Potency result in experiment [1] and in experiment [2] was “inactive” throughout.

Take `C[C@@H]1O[C@@H](OC[C@H]2O[C@@H](OC(CCCCc3ccc(O)cc3)CCc3ccc(O)cc3)[C@H](O)[C@@H](O)[C@@H]2O)[C@H](O)[C@H](O)[C@H]1O` (some centres undefined): the Potency entry in experiment [1] and in experiment [2] was “inactive” in each case.

Turning to `CC1=C2C(O)C(=O)OC(c3ccoc3)C2(C)CCC1O` (centres undefined), the Potency entry in experiment [1] and in experiment [2] was “inactive” in each case.

As for `CC(C)(O)c1ccc2c(c1)C(O)C[C@H]1[C@](C)(C(=O)O)CCC[C@]21C` (some centres undefined), the Potency result in experiment [1] and in experiment [2] was “inactive” in each case.

On to `Cc1noc(=O)c2ccc(NC(=O)C(O)(CC(C)(C)c3cccc4c3OCC4)C(F)(F)F)cc12` (centres undefined), for which the Potency entry in experiment [1] and in experiment [2] was “inactive” each time.

For `CC(C)(C)NS(=O)(=O)c1cncc(-c2cc(F)c3nc(N)nn3c2)c1`, the Potency result in experiment [1] and in experiment [2] was “inactive” each time.

Take `Cn1cc(-c2ccc3nnc(Sc4ccc5nn(C)cc5c4)n3n2)cn1`: the Potency entry in experiment [1] and in experiment [2] was “inactive” throughout.

As for `COC(=O)CCc1cc2ccoc2c(OC)c1O[C@@H]1O[C@H](CO)[C@@H](O)[C@H](O)[C@H]1O`, the Potency entry in experiment [1] and in experiment [2] was “inactive” throughout.

Take `COC(=O)C(C)C1CCC2(C)C(=O)C=CC(C)(O)C2C1O` (centres undefined): the Potency result in experiment [1] and in experiment [2] was “inactive” each time.

Regarding `C=C1C(O)CC2C(C(=O)O)=COC(O[C@@H]3O[C@H](COC(=O)/C=C/c4ccc(O)cc4)[C@@H](O)[C@H](O)[C@H]3O)C12` (some centres undefined), the Potency result in experiment [1] and in experiment [2] was “inactive” throughout.

With `C=CC(C)(CC/C=C(\C)C(=O)OC)OC1OC(COC(=O)CC(C)(O)CC(=O)O)C(OC2OC(CO)C(O)C(O)C2O)C(O)C1O` (centres undefined), the Potency result in experiment [1] and in experiment [2] was “inactive” throughout.
